# Screening data as filed in PubChem BioAssay.
# This excerpt belongs to a sample that is enriched for hits.
# Glioma ERSR ind: ER stress response induction in glioma | U87-MG GRP78 promoter luciferase reporter, 16 h | Potency, µM, without a hit: at the top dose activation, usual class: activators | hit rate 0.02% among 420,000 | AID 602332; also: series mostly up to about 76 µM; % of control where 0% means no effect; nearly all actives have a fitted effect of over 35% in size
#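 Stably transfected U87-MG human glioma cells carrying a GRP78-based luminescent sensor were seeded at 1000 cells/well, pin-dosed with compounds and incubated 16 h. Luciferase reagent was then added, and end-point luminescence was read after 10 min at room temperature.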
# Sfp PPTase inh: blocks B. subtilis Sfp PPTase activity; Biochemical Sfp PPTase activity, qHTS; Potency, µM, for the others: largest response in the series, negative = inhibition, hits mostly inhibitors; hit rate 3.5% among 310,000;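 also: the enzyme is Sfp with the accession as filed and its product quenches rhodamine fluorescence; 0% = enzyme reaction without inhibitor and -100% = no enzyme wells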
#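 Buffer: 50 mM Hepes-Na pH 7.6, 10 mM MgCl2, 0.01% Nonidet P-40, 0.01% BSA. Enzyme 15 nM, pre-exposed to compound 15 min; substrates then added and fluorescence change tracked over 30 min.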
# ALOX12 inh: inhibitors of human 12S-lipoxygenase ALOX12 | Potency, µM (doses to about 108 µM), without a hit: at the top dose activity change, negative = inhibition, hits mostly inhibitors | purified 12hLO, xylenol orange hydroperoxide absorbance | P18054 | hit rate 1.1% among 580,000; also: % is scaled to controls: 0 for no effect and ±100 for the full control effect
#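 Hydroperoxide product was detected by ferrous iron/xylenol orange as the 573 to 405 nm absorbance ratio. Arachidonic acid at 40 uM (final) was turned over for 30 min at room temperature by 150 nM human 12hLO, pH 7.0 Hepes buffer, after 15 min compound preincubation.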
# VDR inhibitor: blocks the human vitamin D receptor | VDR-SRC2-3 peptide fluorescence polarization, 2 h | P11473 | Potency, µM, without a hit: max response, negative = inhibition, usual class: inhibitors | hit rate 0.93% among 400,000; also: % is scaled to controls: 0 for no effect and ±100 for the full control effect
#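 Two reagent solutions held at 4 deg C in the dark were dispensed, compounds pinned at 23 nl, and the mixture incubated 2 h at room temperature. Read-out: fluorescence polarization of VDR–SRC2-3 peptide binding.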
# G9a inh: inhibitors of human histone lysine methyltransferase G9a; Q96KQ7; hit rate 8.8% among 350,000; AID 504332; Potency, µM (doses to about 102 µM), without a hit: at the top dose activity, negative = inhibition, usual class: inhibitors; G9a H3K9 monomethylation, AlphaScreen, 2 h; also: % is scaled to controls: 0 for no effect and ±100 for the full control effect; nearly all actives have a fitted effect of over 75% in size
# Target sequence (Q96KQ7 913-1193 limits assumed): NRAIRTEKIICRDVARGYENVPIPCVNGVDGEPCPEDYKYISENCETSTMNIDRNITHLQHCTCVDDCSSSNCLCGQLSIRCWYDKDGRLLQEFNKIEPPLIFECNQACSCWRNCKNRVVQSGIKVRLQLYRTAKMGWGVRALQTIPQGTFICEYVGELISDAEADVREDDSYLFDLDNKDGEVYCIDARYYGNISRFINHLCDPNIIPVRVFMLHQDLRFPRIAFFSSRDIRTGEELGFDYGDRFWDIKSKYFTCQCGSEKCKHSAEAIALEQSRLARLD
#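 Using a bead-based AlphaScreen, monomethylated H3K9 product from 2 h room-temperature reactions (G9a 20 nM, peptide 500 nM, SAM 20 uM) was detected with 0.5 ug/mL rabbit anti-H3K9me1 antibody.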
# * = called active by the depositor; u = inconclusive; x = not tested or not shown; [ ] = remark or other dose. Calls follow the shape of the dose curve; as a rule, active = well fitted curve in the direction sought with a large enough effect; inconclusive = small, poorly fitted or top-dose-only effect, or another doubt; inactive = no such curve, though single readings can be large; an effect the other way counts as inactive or inconclusive. Potency is read from the fitted curve at half-maximal effect.
SMILES,Glioma ERSR ind,Sfp PPTase inh,ALOX12 inh,VDR inhibitor,G9a inh
COc1ccccc1-c1cnc(NCc2ccccc2)c2c1CCO2,x,x,-25.3%[176 µM],x,x
CCOC(=O)C1=NN(c2ccccc2)C(=O)/C1=C\c1ccc(N(C)C)cc1,u,-10.1%,u,u,u
O=C(c1cccnc1)N1CC(=O)N2[C@@H](CO)[C@@H](c3ccc(Br)cc3)[C@@H]2C1,x,x,-17.8%,x,x
Cc1ccc(NCc2cc3cccc(C)c3[nH]c2=O)c(C)c1,x,x,129.4%,x,x
O=C1NCCCCCCN(C(=O)C2CCC2)[C@H]2C[C@H](c3nc(-c4cccnc4)no3)C[C@@H]12,x,x,24.0%,x,x
Cc1ccc(S(=O)(=O)NNC(=O)c2sccc2-n2cccc2)cc1,-0.8%,16.9%,31.6µM*,-18.0%,10.3%[59 µM]
Cc1ccc(/C=C/C(=O)OCC(=O)NCCN2C(=O)CSC2=O)cc1,2.0%,-7.7%,0.5%,24.5%,-13.3%
COc1cc(Br)c(C(N)C(=O)O)cc1OC (configuration not stated),x,x,0.8%,x,x
Cc1ccc2cc3cc(C(=O)NCCCN4CCCC4)oc3nc2c1,-1.8%,18.3%,u,u,79.4µM*
CN1CCC(=NNC(=O)C(=O)Nc2ccc(F)cc2)CC1,4.3%,6.5%,-3.8%,26.7%,u
CCCc1c(C(=O)N/N=C(\C)c2cccnc2)nnn1-c1nonc1N,0.0%,x,-20.0%,x,x
O=C(CN1CCOCC1)OCCCc1ccccc1,-0.8%,-1.2%,-22.7%,3.2%,-49.7%[2.33 µM]
Cc1cccc(OCC2(CNC3CCOCC3)C[C@@H](O)[C@@H](O)C2)n1 (some centres not stated),x,x,25.1µM*,x,x
CC(C)(C)c1nc(SCC(=O)NCc2ccco2)c2ccccc2n1,-7.0%,-16.8%,u,u,50.1µM*
O=C(O)C1=C(C2CCCCC2)C(=O)c2ccccc21,-5.9%,x,-14.6%,-18.0%,x
COC(=O)c1ccc(NC(=S)NCc2ccco2)cc1,8.0%,5.7%,u,-8.4%,50.1µM*
CSc1nc(-c2ccco2)cc(C(F)(F)F)c1C#N,-4.1%,0.7%,u,-25.2%,25.1µM*
O=C1CSC(c2cn(-c3ccccc3)nc2-c2ccccc2)N1Cc1ccco1 (configuration not stated),-6.4%,4.3%,44.7µM*,9.5%,11.2µM*
CC(C)CNC(=O)c1c(-n2cnnn2)sc2c1CCC2,x,x,-4.8%,x,x
COc1ccc2cnn(CC(=O)Nc3cccc(Cl)c3)c(=O)c2c1OC,x,x,-20.6%,x,x
CCOc1ccc(N2C(=O)CC(NC3CCCCNC3=O)C2=O)cc1 (configuration not stated),-2.2%,3.2%,u,7.1%,7.94µM*
NNc1nc2ccccc2c(=O)n1Cc1ccccc1,1.8%,20µM*,u,-16.4%,x
COc1cccc(CNC(=O)N2CCN(Cc3ccc(Cl)s3)CC2)c1,x,x,12.5%,x,x
O=C1C(c2ccccc2)=C(c2ccccc2)c2ccccc21,x,x,4.5%,x,x
COc1ccc(OC)c(NC(=O)Cn2c(-c3ccccc3)nc(C)c(CCO)c2=O)c1,x,x,-0.4%,x,x
SMILES,Glioma ERSR ind,Sfp PPTase inh,ALOX12 inh,VDR inhibitor,G9a inh
Cc1csc(N2CCN(c3cc4c(cc3Cl)nc(-c3ccncc3)n4CCCN3CCCC3)CC2)n1,-1.8%,u,-18.1%,6.6%,10µM*
Cc1ccc(S(=O)(=O)Nc2nnc(C(C)(C)C)s2)cc1,-4.3%,-56.3%,u,-24.6%,4.47µM*
CC(NCc1ccc(N(C)C)cc1)C1CC2CCC1C2 (configuration not stated),-3.5%,3.9%,u,-17.2%,50.1µM*
CCCOc1ccc(CCc2n[nH]c(=S)n2-c2ccccc2)cc1,-1.4%,-10.0%,u,-6.6%,5.62µM*
COCCn1c(N)c(N(Cc2ccccc2)C(=O)CSCC(=O)Nc2ccc(C)cc2)c(=O)[nH]c1=O,-3.0%,x,-9.2%,-9.2%,31.6µM*
Cc1noc(NS(=O)(=O)c2ccc(NC(=O)CSc3nc4c(cc3C#N)CCCC4)cc2)c1C,-2.3%,u,-14.2%,-12.0%,25.1µM*
COc1ccc(CNCc2ccc(C)cc2)c(OC)c1,-4.8%,-6.3%,u,-6.2%,35.5µM*
O=CCCc1ccccc1,x,x,-1.1%[176 µM],x,x
CN1CCN(C2=Cc3ccccc3Sc3cc(F)c(F)cc32)CC1,-15.7%,79.4µM*,0.0%[57.4 µM],9.2%,u
